Compound activity: PubChem, several laboratories
A selection: hits, their analogues and other compounds. The true share with any hit is near 28%.
DAT uptake mod: changed hDAT dopamine uptake under cocaine IC80, either direction, primary screen, cocaine antagonist project, cell-based, LLC-PK1 hDAT, [14C]-dopamine uptake, MLSMR; B-score at 10 µM; Sodium-dependent dopamine transporter (Homo sapiens), Q01959; 1.3% of 110,000 active; AID 449768, 2010; LLC-PK1 hDAT cells, [14C]-dopamine uptake with cocaine IC80; actives deviate in either direction;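 active = Z score or B-score, a plate-position-corrected score, falls beyond the plate's 99.7% confidence bounds, in either direction; inactive = both scores lie inside the 99.7% bounds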
CYP2C19 inhib: blockers of cytochrome P450 2C19 activity – biochemical, luminescence, ADME assay, primary screen. inhibition, % at 5 µM. P33261. CYP2C19 Supersomes, luciferin-H EGE luminescence, 30 min. 21% of 96,000 active. AID 778, 2007;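 active = CYP2C19 inhibition above a set limit at 5 µM in the primary screen, cut at about 50% in these data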
CYP2C9 inh: blockers of cytochrome P450 2C9 activity – biochemical, luminescence, ADME assay, primary screen; inhibition, % at 5 µM; CYP2C9 Supersomes, luciferin-H conversion; P11712; AID 777, 2007; 20% of 96,000 active;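 active = blocking of liver enzyme CYP2C9 beyond about 50% at 5 µM, limit read from the data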
Target sequence (P11712 whole entry, looked up): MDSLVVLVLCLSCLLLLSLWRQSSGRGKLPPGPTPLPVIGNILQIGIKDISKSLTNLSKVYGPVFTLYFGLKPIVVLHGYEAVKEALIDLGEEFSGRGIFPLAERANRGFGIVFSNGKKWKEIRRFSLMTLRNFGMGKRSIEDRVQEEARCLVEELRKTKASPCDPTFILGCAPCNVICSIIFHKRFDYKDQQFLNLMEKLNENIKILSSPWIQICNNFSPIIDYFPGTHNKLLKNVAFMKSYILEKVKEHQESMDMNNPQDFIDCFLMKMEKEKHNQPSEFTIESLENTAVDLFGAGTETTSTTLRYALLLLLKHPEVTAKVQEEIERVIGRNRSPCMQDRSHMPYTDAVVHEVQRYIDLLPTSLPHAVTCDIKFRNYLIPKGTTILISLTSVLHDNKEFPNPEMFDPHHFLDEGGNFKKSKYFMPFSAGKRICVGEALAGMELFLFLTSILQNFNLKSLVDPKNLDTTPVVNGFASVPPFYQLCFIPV
CYP2C9 activ: human CYP2C9 activators, primary screen, biochemical, luminescence; Cytochrome P450 2C9 (Homo sapiens), P11712; recombinant CYP2C9, luciferin-H conversion; stronger effect = higher value; factor 1 = untreated enzyme, 0 = blocked; activation factor at 5 µM; 1.4% of 96,000 active; AID 1024, 2008;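 active = activation factor of 2 or more for CYP2C9 at a 5 µM dose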
CYP2C19 activ: human CYP2C19 activators, primary screen, biochemical, luminescence; 96,000 tested, under 10 active; Cytochrome P450 2C19 (Homo sapiens), P33261; activation factor at 5 µM; recombinant CYP2C19, luciferin-H EGE luminescence; stronger effect = higher value; 0 = fully inhibited enzyme, 1 = untreated enzyme;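 active = activation factor of at least 2 at 5 µM in the primary screen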
D1 mod: D1 CRE-luciferase signal change, two-sided – cell-based, HEK293 D1, dopamine EC30, D1 allosteric modulator project, primary screen; D(1A) dopamine receptor (Homo sapiens), P21728; dopamine EC30 potentiation; actives deviate in either direction; B-score at 10 µM; 5.9% of 58,000 active; AID 641, 2007;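 active = luminescence count or its row- and column-corrected plate score outside the 99.7% band of the plate's sample wells, on either side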
Of the large screens only hits and unclear results are named; the others gave an inactive call.

CC(C)CNC(=O)CSc1nnc(-c2cccc(S(=O)(=O)N3CCCCC3)c2)o1	none (no result: D1 mod)
COC(=O)c1sc(NC(=O)C2CCCCC2C(=O)O)c(C(=O)OC)c1C (stereo not given)	CYP2C9 inh 93
CCCCn1c(NC(=O)c2ccc(F)cc2)c(C#N)c2nc3ccccc3nc21	none (no result: DAT uptake mod, CYP2C19 inhib, CYP2C9 inh, CYP2C9 activ, CYP2C19 activ)
COCCNC(=O)CNS(=O)(=O)c1ccc2nc(C)sc2c1	none
CC(C)c1ccc(/C=C/C(=O)n2nnc3ccccc32)cc1	none (no result: DAT uptake mod, D1 mod)
Cc1ccc(C)c(Cn2c(C(=O)OC(C)C)cc3c2ccn3C)c1	CYP2C19 inhib 55 (no result: D1 mod)
O=C(CCCn1c(SCC(=O)c2ccc(F)cc2)nc2ccccc2c1=O)NCc1ccccc1	CYP2C19 inhib 70.8, CYP2C9 inh 90.4 (no result: D1 mod)
O=S(=O)(c1cccc2nsnc12)N1CCc2ccccc2C1	none (no result: CYP2C19 inhib, CYP2C9 inh, CYP2C9 activ, CYP2C19 activ)
CCOC(=O)CSc1nc(N)c2c3c(sc2n1)CCCC3	CYP2C9 inh 62
CCn1nc(C)c(NC(=O)CCCSc2nc(-c3ccco3)cc(C(F)(F)F)n2)c1C	CYP2C19 inhib 54.3, CYP2C9 inh 80.7
O=C(CSc1nnc(-c2ccccc2Cl)o1)Oc1ccc(Br)cc1	none (no result: CYP2C19 inhib, CYP2C9 inh, CYP2C9 activ, CYP2C19 activ, D1 mod)
NC(=O)C1(N2CCCCC2)CCN(Cc2ccccc2Cl)CC1	CYP2C19 inhib 79.9
CN1CCN(C(c2cccc(C(F)(F)F)c2)c2nnnn2Cc2ccccc2)CC1 (stereo not given)	CYP2C19 inhib 52
O=C(NCCOC(=O)c1ccccc1C(=O)OCCNC(=O)c1cccnc1)c1cccnc1	CYP2C19 inhib 95.6, CYP2C9 inh 68.5 (no result: D1 mod)
CCOC(=O)C1CCCN(C(=O)c2cc(Nc3ccc(OC)cc3OC)nc3ccccc23)C1 (stereo not given)	CYP2C19 inhib 64, CYP2C9 inh 98 (no result: D1 mod)
CCOc1ccc(-n2cc(C(=O)Nc3ccc(Cl)cn3)c3cc(OC)c(OC)cc3c2=O)cc1	none (no result: D1 mod)
O=C(CN(C(=O)Cn1nnc(-c2cccs2)n1)c1ccc2c(c1)OCCO2)NC1CCCCC1	CYP2C19 inhib 60, CYP2C9 inh 99
COc1ccc(CC(=O)Nc2nc3ccc(F)cc3s2)cc1S(=O)(=O)N1CCOCC1	CYP2C19 inhib 75, CYP2C9 inh 75 (no result: D1 mod)
Cn1c(Cc2ccccc2)nnc1SCC(=O)Nc1ccc2c(c1)OCO2	CYP2C19 inhib 86.9, CYP2C9 inh 54.8
CCCc1ccc(OCCNC(C)=O)cc1	none (no result: CYP2C19 inhib, CYP2C9 inh, CYP2C9 activ, CYP2C19 activ)
CCc1ccccc1NC(=O)CN(c1cccc(OC)c1)S(C)(=O)=O	CYP2C19 inhib 86.3, CYP2C9 inh 62.6
Cc1occc1C(=O)Nc1cc(C(F)(F)F)ccc1Cl	none
COc1ccc(OC)c2c1sc(=NC(=O)C(C)C)n2C	CYP2C19 inhib 70.6, CYP2C9 inh 70.7
Cc1ccc(Oc2nc3ccccc3n3c(C)nnc23)c(C)c1	none (no result: D1 mod)
CC(=O)Nc1ccc(Oc2cc(C#N)c(C#N)cc2N2CCOCC2)cc1	CYP2C9 inh 52.6 (no result: D1 mod)
COc1ccc(OC)c(-c2cc(C(=O)Nc3c(C)n(C)n(-c4ccccc4)c3=O)no2)c1	none
COc1cccc(CN2CCN(CC(=O)Nc3ccccc3Cl)CC2)c1	none
CC1(C)CC(=O)C2=C(C1)Nc1[nH]c(=S)[nH]c(=O)c1C2c1ccccc1 (stereo not given)	none
COc1ccccc1CNC(=O)C1CCCN(S(=O)(=O)c2c(C)[nH]c(=O)[nH]c2=O)C1 (stereo not given)	none
CCc1ccc(OCc2nnc(NC(=O)c3cccs3)s2)cc1	none (no result: D1 mod)
Cc1sc2ncn(CCn3cnc4sc(C)c(C)c4c3=O)c(=O)c2c1C	CYP2C19 inhib 86, CYP2C9 inh 74
O=C(Nc1ccccc1F)c1cc2nc(C(F)F)cc(C(F)F)n2n1	none (no result: CYP2C19 inhib, CYP2C9 inh, CYP2C9 activ, CYP2C19 activ, D1 mod)
CCCCC(=O)NC1(C(F)(F)F)C(=O)N(CC(C)C)C2=C1C(=O)CC(C)(C)C2 (stereo not given)	none (no result: D1 mod)
Cn1ccnc1SC(=O)N1c2ccccc2Sc2ccccc21	CYP2C19 inhib 83.9, CYP2C9 inh 97.0 (no result: D1 mod)
Cc1ccccc1-n1c(Cn2c(=O)sc3ccccc32)nnc1SCC(=O)NCC1CCCO1 (stereo not given)	CYP2C9 inh 50.3
CC(C)c1nnc(SCC(=O)N2CCOCC2)n1C	none (no result: CYP2C19 inhib, CYP2C9 inh, CYP2C9 activ, CYP2C19 activ, D1 mod)
C#CCNC(=O)C1=C[C@H](c2csc3ccccc23)C[C@H](OCCCCO)O1	none (no result: CYP2C19 inhib, CYP2C9 inh, CYP2C9 activ, CYP2C19 activ, D1 mod)
CCC(C)N(C(=O)C(F)(F)F)C(C(=O)NC1CCCCC1)c1ccncc1 (stereo not given)	none (no result: CYP2C19 inhib, CYP2C9 inh, CYP2C9 activ, CYP2C19 activ, D1 mod)
O=C(NC1CCCc2ccccc21)C1CCN(S(=O)(=O)c2cccc3nsnc23)CC1 (stereo not given)	none (no result: DAT uptake mod)
CCCCN1CNC(=S)N(c2cc(C)ccc2C)C1	CYP2C19 inhib 72.4 (no result: D1 mod)
COc1cc(NC(=O)c2cnn3c(C)cc(C)nc23)c(OC)cc1Cl	none
Cc1cccc(-n2ccnc2SCC(=O)Nc2nccs2)c1C	CYP2C19 inhib 53
O=C(Nc1ccccc1)C(O)C(O)C(=O)Nc1ccccc1 (stereo not given)	none (no result: CYP2C19 inhib, CYP2C9 inh, CYP2C9 activ, CYP2C19 activ, D1 mod)
CC(=O)SCC(C)C(=O)NCc1ccccc1 (stereo not given)	CYP2C19 inhib 64 (no result: D1 mod)
COc1cc(C2C(C#N)=C(N)Oc3cc(C)oc(=O)c32)cc2c1OCO2 (stereo not given)	CYP2C9 inh 53.7
CCOC(=O)N1CCC(NC(=O)C2CCN(S(=O)(=O)N3CCC(C)CC3)CC2)CC1	none
CCC(=O)N1c2ccccc2NC2=C(C(=O)CCC2)C1c1ccccc1 (stereo not given)	none (no result: D1 mod)
O=C(C1CCN(S(=O)(=O)c2cnc[nH]2)CC1)N1CCn2c1nc1ccccc12	CYP2C19 inhib 60, CYP2C9 inh 64 (no result: D1 mod)
O=C(c1ccncc1)c1ccc(N2CCN(C3CC(=O)N(Cc4ccccc4)C3=O)CC2)cc1 (stereo not given)	CYP2C19 inhib 86, CYP2C9 inh 60
CCN(CC)C(=O)CSc1nc(-c2cccs2)cc(-c2cccs2)c1C#N	none (no result: CYP2C19 inhib, CYP2C9 inh, CYP2C9 activ, CYP2C19 activ, D1 mod)
C/C=C/COC(=O)c1[nH]c2c(c1C)C(=O)CC(c1ccc(N(C)C)cc1)C2 (stereo not given)	CYP2C9 inh 65
Cc1ccc2c(c1)N(CC(=O)NCCc1c[nH]c3ccccc13)C(=O)CO2	CYP2C19 inhib 93
Cc1ccc(C)n1-n1c(C)nc2scc(-c3cccs3)c2c1=O	CYP2C19 inhib 79, CYP2C9 inh 71
CC(C)c1ccccc1N=C1SCCN1C1CCS(=O)(=O)C1 (stereo not given)	CYP2C19 inhib 58.3
O=[N+]([O-])c1ccc(Cl)c(/C=N/N2CCN(c3ccccc3)CC2)c1	CYP2C9 activ 2.9 (no result: D1 mod)
COc1ccc(CCNC(=O)C2CC(c3cc(C(F)(F)F)cc(C(F)(F)F)c3)=NO2)cc1 (stereo not given)	none (no result: CYP2C19 inhib, CYP2C9 inh, CYP2C9 activ, CYP2C19 activ, D1 mod)
O=C(c1cccc(F)c1)N1CCN(Cc2c[nH]c3ccccc23)CC1	none
CCC(C(=O)NC1CCCC1)N(Cc1cccs1)C(=O)Cn1nnc(-c2ccc(OC)c(OC)c2)n1 (stereo not given)	none (no result: CYP2C19 inhib, CYP2C9 inh, CYP2C9 activ, CYP2C19 activ, D1 mod)
CCC(NC(=O)NC1=NCCS1)(C(F)(F)F)C(F)(F)F	none
Cc1csc(NC(=O)C(NS(=O)(=O)c2ccc(Br)s2)c2ccccc2)n1 (stereo not given)	none (no result: D1 mod)
COc1ccc(C(=O)N=c2nc3ccccn3s2)cc1	CYP2C19 inhib 64.6, D1 mod -4.83
